# Among all 120,000 compounds or so, about 5,300 (4.4%) were called active. A call without a number means that no potency is given here. Roughly 22% stayed inconclusive and do not appear here. The sample holds actives, similar compounds and a random draw of the others, so the mix is not that of the screen. Calls come from the whole dose curve; as a rule, active = well fitted inhibition curve with a large enough effect; inconclusive = small, poorly fitted or top-dose-only effect; inactive = no such curve, though single readings can be large or run the other way.
# Test: qHTS Primary assay for Inhibitors of Plasmodium falciparum Dd2 growth in vitro; note: nearly all actives have a fitted effect of over 65% in size
# Settings: P. falciparum Dd2 growth, SYBR Green, 72 h; series mostly up to 28.9 µM
# Procedure, shortened: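 Infected erythrocytes (Dd2, 0.3% parasitemia, 2.5% hematocrit final) are added to compound in RPMI-1640/Albumax II medium, grown 72 h at 37C in low oxygen, then lysed with saponin/Triton-X containing SYBR Green and read by fluorescence.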
# Potency is the fitted concentration of half-maximal effect.
SMILES,Potency,"activity, negative = inhibition"
COc1ccccc1CNC(=O)c1cc2c(s1)CCN(C(=O)c1ccccc1)C2,inactive,
Cc1sc2cc(C(=O)N(C)C)[nH]c2c1CN1CCCCC1,inactive,
O=C(NC(C(=O)N1CCCCC1)C1CCN(C(=O)c2ccc(Cl)cc2)CC1)c1ccccc1 (configuration not stated),5.01 µM (active),
CCc1cc(=O)n(CC(=O)Nc2cccc(C(C)=O)c2)c(-c2ccccc2)n1,inactive,
O=C(NCCC1CCN(C(=O)Nc2ccc(F)cc2F)CC1)c1cccs1,inactive,
CCN1c2cc(C(=O)NCc3cccc(F)c3)ccc2C(=O)N2CCCCCC21 (configuration not stated),3.55 µM (active),
Cc1cc(N2CCC(NC(=O)c3ccc(N(C)C)cc3)C2=O)ccc1F (configuration not stated),inactive,
Cc1ccc(CN2CCc3nc(N4CCN(C)CC4)ncc3C2)cc1,inactive,
CC(C)c1nc(C2Cc3ccccc3N2S(=O)(=O)c2cn(C)cn2)no1 (configuration not stated),inactive,
O=C(O)c1ccc(CSc2nc3cccnc3n2Cc2cccc(F)c2)cc1,inactive,
CCOc1ccccc1NC(=O)Cn1c(=O)n(Cc2ccccc2)c(=O)c2c(C)c(C(=O)N(C)C)sc21,3.16 µM (active),
Cc1cccc(C(=O)N2CCC(Oc3ccc(-c4noc(C(C)C)n4)cc3)C2)c1 (configuration not stated),,27.3% [at 5.79 µM] (inactive)
COC[C@@H]1CN(C(=O)Cc2ccc(OC)cc2)C[C@H]1C(N)=O,inactive,
CCc1ccc(CNCc2c(C(=O)O)n(Cc3ccc(F)cc3Cl)c3cc(OC)ccc23)cc1,inactive,
O=C(NCc1ccc(F)cc1)N1CCC(n2cnnc2C2CC2)C1 (configuration not stated),inactive,
CC1=C[C@@H](CN2CCC(O)CC2)[C@H](C(C)C)C[C@H]1Cc1nnc(-c2ccccc2F)o1,8.91 µM (active),
Cc1noc(CC2CCOC3(CCN(C(=O)c4ccc(C#N)cc4)CC3)C2)n1 (configuration not stated),inactive,
COc1ccccc1CN1CCC(CNC(=O)c2cnn(-c3ccccc3Cl)c2C2CCN(C(=O)OC(C)(C)C)CC2)CC1,2.51 µM (active),
COc1ccc(-c2ccccc2CN)cc1,7.94 µM (active),
CCC[S+](=O)([O-])NC1CCN(C(=O)N2CC3CC(C2)[C@H]2CCCC(=O)N2C3)CC1 (some centres not stated),inactive,
COc1ccc(N2CC(C(=O)N3CCSCC3)CC2=O)cc1Cl (configuration not stated),inactive,
COc1ccc(C(=O)Nc2ccc(-c3noc([C@@H]4CCCN4Cc4ccc(S(C)(=O)=O)cc4)n3)cn2)cc1,inactive,
COc1ccccc1N1CCN(S(=O)(=O)CCNC(=O)COc2ccc(F)cc2)CC1,inactive,
Cc1ccc(Oc2c(C(F)(F)F)oc3c(CN4CCCCC4)c(O)ccc3c2=O)cc1,3.55 µM (active),
COc1ccc(CCNc2nc(-c3ccc(F)cc3)cc(C(F)(F)F)n2)cc1OC,inactive,

SMILES,Potency,"activity, negative = inhibition"
Cc1nn2c(c1-c1ccccc1N1CCCC1)N(C(=O)c1ccc(Oc3ccccc3)cc1)CCC2,inactive,
COc1ccc(N2CCN(C(=O)c3cn(C)c4ccc(S(=O)(=O)N5CCOCC5)cc4c3=O)CC2)cc1,inactive,
Cc1ccc(-n2nc3n(c2=O)CCN(C(=O)C(C)(C)C)C3)cc1,inactive,
Cc1ccc2ncc(C(=O)Nc3ccc(OC(F)(F)F)cc3)c(=O)n2c1,inactive,
O=C1CCN(C(=O)CN2CCCCCC2)CCCC(c2nc(-c3ccccc3)no2)CCN1 (configuration not stated),inactive,
Cc1nn(C)cc1CN(C)C(=O)C1CN(S(=O)(=O)c2cccnc2)CC12CCCCC2 (configuration not stated),inactive,
CC#CCn1cc2c3c(cccc31)[C@H](CC(C)C)N[C@H](C(=O)NCc1ccccc1OC)C2,inactive,
Cc1cc(CN(C)C(=O)c2cc(COc3ccc(F)cc3F)on2)on1,inactive,
CCCn1c2ccccc2c2cnn(CC(=O)NCC3CCN(Cc4ccc(C)cc4)CC3)c(=O)c21,inactive,
COc1ccccc1OC1(C(=O)O)CCN(C(=O)CC2CC2)CC1,inactive,
CCn1cc(S(=O)(=O)N2CC[C@H]3C(=O)NCCCCCCN(Cc4ccncc4)[C@@H]3C2)cn1,inactive,
C=CCNC(=O)CCc1c(CC)nn(-c2ccccc2)c1Oc1ccccc1OC,inactive,
Cc1cccc(C(=O)N2CCC(OC3CCN(Cc4ccccc4)CC3)CC2)c1,3.98 µM (active),
OCc1cccc(-c2cc(C3=CCOCC3)c3cncn3c2)c1,inactive,
Cc1cnc(CCNC(=O)Nc2ccccc2F)n1C1CCC1,4.47 µM (active),
COc1cc2c(=O)c(S(=O)(=O)c3ccc(C(C)C)cc3)cn(Cc3ccccc3C)c2cc1OC,8.91 µM (active),
O=C(NCC1CC1)c1nc2c(o1)CCN(Cc1cccc(F)c1F)CC2,inactive,
COc1cccc(CN2CCc3c(cc(C(=O)NCCN4CCCCC4)n3C)C2)c1,3.98 µM (active),
COc1ccc(C(=O)Nc2ccc3nc(N4CCCCC4)cc(C)c3c2)cc1OC,3.16 µM (active),
O=C(c1ccc2[nH]ccc2c1)N1CCC(N2CC(OCC3CC3)C23CCOCC3)CC1 (configuration not stated),inactive,
CC(=O)c1ccc(NC(=O)c2nc3nc(C)cc(C(F)F)n3n2)cc1,inactive,
NC(=O)c1ccc(NC(=O)C2CC(=O)N(c3n[nH]c4cccc(F)c34)C2)cc1 (configuration not stated),inactive,
CC1=C[C@@H](CNC2CCN(C)CC2)[C@H](C(C)C)C[C@H]1Cc1nc2ccccc2[nH]1,7.08 µM (active),
CCOC(=O)c1ccc(NC(=O)C2CC(=O)N(c3ccc(C(C)C)cc3)C2)cc1 (configuration not stated),inactive,
CCn1cc(CN2CCC(N3CC(OCC4CC4)C34CCCCC4)CC2)cn1 (configuration not stated),1.41 µM (active),

SMILES,Potency,"activity, negative = inhibition"
CN(C)C[C@@H]1CN(C(=O)c2ccc3c(c2)OCC(=O)N3)C[C@@H]1CO,inactive,
NCc1ccc(-c2cncnc2)cc1,inactive,
CCCCNC(=O)C1CCN(C(=O)c2nnn3c2COC(c2ccc(C)cc2)C3)CC1 (configuration not stated),inactive,
CS(=O)(=O)N1CCC(F)(c2nc(-c3ccccc3)no2)CC1,inactive,
Cc1nc(N2CCOCC2)c2c(C(=O)NCc3cccc(Cl)c3)c(C)oc2n1,inactive,
COC(=O)c1ccccc1NC(=O)c1ccc(COc2ccccc2Cl)o1,inactive,
Cc1c(C(=O)N2CCn3nc(C(O)CO)cc3C2)sc2ccccc12 (configuration not stated),inactive,
CN(Cc1ccccc1)C(=O)C1CCCN(c2cnn(Cc3ccccc3)c(=O)c2)C1 (configuration not stated),inactive,
Cc1cccc(-n2ncc(C(=O)N3CCc4ccccc4C3)c2C2CCN(C(=O)OC(C)(C)C)CC2)c1,inactive,
CN(C)c1ccc(C(=O)N[C@H]2C[C@H]3C(=O)NC[C@@H](CCC(=O)N4CCCCC4)N3C2)cc1,inactive,
CN1CC(=O)N(c2ccccc2F)Cc2c(NCCc3ccc(F)cc3)ncnc21,inactive,
Cc1ccc(CNC(=O)C2(c3ccc(NS(C)(=O)=O)cc3)CCCCC2)cc1,inactive,
CN(CC(=O)N1CCCC(Cc2nncn2-c2ccccc2)C1)S(=O)(=O)c1cccs1 (configuration not stated),inactive,
COc1ccccc1CCC(=O)N1CCC[C@H]1c1nc(-c2ccccc2)no1,inactive,
COc1cccc(SCC(=O)NCc2cc3n(n2)CCNC3)c1,inactive,
CC(=O)NCC1Cn2cccc2CN1Cc1ccccc1 (configuration not stated),inactive,
O=c1c2ccccc2n(Cc2cccc(Cl)c2)c(=O)n1Cc1ccccc1,inactive,
Cc1ccc(CN2CCC(CNC(=O)c3cnn(-c4ccccc4Cl)c3C3CCN(C(=O)OC(C)(C)C)CC3)CC2)cc1,2.82 µM (active),
CCOc1ccc(C2Cn3nnc(-c4nc(-c5cccc(F)c5)no4)c3CO2)cc1 (configuration not stated),inactive,
Cc1cc(OC2CN([S+](=O)([O-])c3cccs3)C2)ccc1F,inactive,
Cc1cccc(CN2CCCN(Cc3ccncc3)C(c3ccccc3)CC(=O)NCC2)c1 (configuration not stated),1.26 µM (active),
Fc1ccc(CNC2(Cc3cc(-c4ccc(F)cc4)on3)COC2)cc1,inactive,
NC(=O)Cn1ccc2cc(OCC3CCN(c4cnccn4)CC3)cnc21,inactive,
CC1(C)[C@H](Cc2cc(CCO)on2)C[C@@H]1NCC1CC1,,-27.4% [at 44.1 µM] (inactive)
CCOC(=O)c1ccc(N2C(=O)c3n[nH]c(C)c3C2c2ccc(O)c(OC)c2)cc1 (configuration not stated),inactive,

SMILES,Potency,"activity, negative = inhibition"
Cc1cnc(C)c(N2CCN(C(=O)[C@H]3CC[C@@H](N)C3)CC2)n1,inactive,
COC1CCN(C(=O)c2c(-c3cnn(C)c3NCc3cccnc3)noc2C)CC1,,-23.5% [at 44.1 µM] (inactive)
CCn1cc(CN2C[C@@H](COC)[C@H](c3nc(COC)no3)C2)cn1,inactive,
Cn1ccnc1C(=O)N1CCC2(CC1)CN(c1ncccn1)CC2CO (configuration not stated),inactive,
COC(=O)c1ccccc1NC(=O)c1cc(-c2ccccc2O)no1,4.47 µM (active),
COC(=O)C1=C(C)N=C2SC=C(CC(=O)NCc3ccccc3F)N2C1c1ccccc1Cl (configuration not stated),11.2 µM (active),
COCCCNc1nc2c(S(=O)(=O)c3ccc(C(C)C)cc3)nnn2c2ccccc12,inactive,
C[S+](=O)([O-])N1CCC(Cn2ccc3c(N4CCOCC4)nc(-c4cccc(O)c4)cc32)CC1,inactive,
Cc1ccc(NC(=O)CN2c3ccccc3S(=O)(=O)c3ccccc32)cc1F,inactive,
COc1ccc(CNC(=O)c2ccc3c(c2)N(C)C2CCCCN2C3=O)c(OC)c1 (configuration not stated),inactive,
Cc1ccc(NC(=O)Cn2cccc2-c2nc(-c3ccc4c(c3)OCO4)no2)cc1Cl,inactive,
O=C1Nc2ccccc2C12CCN([S+](=O)([O-])c1cccc(C(F)(F)F)c1)C2 (configuration not stated),inactive,
O=C(Nc1ccccc1Cl)N1CCc2nc3cc[nH]n3c(=O)c2C1,,-0.962% [at 5.79 µM] (inactive)
c1cc(CN2CCOC[C@H]2c2ncc(-c3ccncc3)[nH]2)ccn1,inactive,
COc1cccc(CC(=O)NC2CCN(c3cc(-c4ccccc4)[nH]n3)C2)c1 (configuration not stated),inactive,
O=C1NC(=NC2CCCC2)C2(CCCN(Cc3ccsc3)C2)N1c1cc(F)cc(F)c1 (configuration not stated),5.01 µM (active),
Cn1cc(-c2ccccc2Oc2ccccc2)c2nc(CN3CCNC(=O)C3)cn2c1=O,inactive,
CCOC(=O)c1ccc(NC(=O)Cn2nc3c(cc2=O)CN(C(C)=O)CC3)cc1,inactive,
CCCNC(=O)C(NC(=O)c1ccc(OC)cc1)C1CCN(C(=O)c2ccc3c(c2)OCO3)CC1 (configuration not stated),inactive,
CC1=C[C@@H](CNC(=O)COc2ccccc2)[C@H](C(C)C)C[C@H]1CC(=O)NCc1ccccn1,inactive,
CCCNC(=O)CCC1CCN(C(=O)c2ccc(C)cc2)CC1,inactive,
COc1ccc(N2CCN(CCCNC(=O)C3(CCO)CC34CCOCC4)CC2)cc1 (configuration not stated),inactive,

# — PubChem BioAssay AID1347417 (National Center for Advancing Translational Sciences (NCATS), 2020)
